Measured values: publication PMC5540273 (PLoS ONE, 2017)

These compounds were tested on T1, RSK2(Kin.Dom.2-C-terminal). Details: concentration: 1 μM, replicates: in singlicate; n = 1.
T1 construct: gene RPS6KA3
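Further: KINOMEscan kinase panel screen.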

Row | SMILES | %Inh
1 | COc1ccc(Nc2nccc(NCCNC(=O)c3cc4ccccc4s3)n2)cc1 [GSK1379896] | 23%
2 | Cc1ccc(F)c(C(=O)Nc2cccc(-c3nn4ccccc4c3-c3ccnc(Nc4cccc(F)c4)n3)c2)c1F [GSK361061] | 0%
3 | CC(C)(C)c1ccc2nccc(Nc3cccc(O)c3)c2c1 [GW856795] | 49%
4 | COc1cc(Nc2ncc3c(C)nc(-c4cc5ccccc5[nH]4)n3n2)cc(OC)c1OC [GW869516] | 32%
5 | COC(=O)Nc1nc2ccc(Oc3ccc(NC(=O)Nc4cc(C(F)(F)F)ccc4F)cc3)cc2n1C.Cl [GW692089] | 0%
6 | CCCCc1nn2ncccc2c1-c1ccnc(Nc2ccc(N3CCN(C)CC3)cc2)n1 [GW684941] | 20%
7 | O=C(O)C(F)(F)F.O=C(O)C(F)(F)F.O=c1[nH]ccc2nc(N[C@@H]3CCCNC3)nc(Nc3ccc(S(=O)(=O)N4CCOCC4)cc3)c12 [GSK2177277] | 11%
8 | Cl.Cl.NCC(C(=O)Nc1cc(Br)c(-c2ccnc3[nH]ccc23)s1)c1ccccc1 (stereo not drawn) [GSK1269851] | 2%
9 | COc1ccc(-c2coc3ccc(-c4nnc(SCc5ccc(OC)c(C(F)(F)F)c5)o4)cc23)cc1 | 19%
10 | COc1cccc(-c2ccc3c(NC(=O)C4CC4)n[nH]c3n2)c1 [SB-710903] | 22%
11 | Oc1cc(Nc2ccnc3cc(I)ccc23)ccc1F [GW552771] | 26%
12 | COc1cc2c(cc1OCCN1CCNCC1)ncc1c3ccc(C#N)cc3[nH]c21 | 0%
13 | CCS(=O)(=O)c1ccc(OC)c(Nc2nccc(-c3c(-c4cccc(NC(=O)c5c(F)cccc5F)c4)nn4ncccc34)n2)c1 [GSK326180] | 0%
14 | Cc1cccc(Nc2nc(N[C@H]3CCNC3)ncc2C(N)=O)c1.Cl [GSK2197149] | 0%

These compounds were tested on T2, RSK3(Kin.Dom.1-N-terminal). Details: concentration: 1 μM, replicates: in singlicate; n = 1.
T2 construct: gene RPS6KA2

Row | SMILES | %Inh
15 | COc1cc(Nc2nccc(N3CCC(NC(=O)Nc4cccc(C(C)=O)c4)C3)n2)cc(OC)c1OC (stereo not drawn) [GSK1379753] | 17%
16 | CCn1c(-c2nonc2N)nc2c(C#CC(C)(C)O)ncc(OCCCCN)c21.O=C(O)C(F)(F)F.O=C(O)C(F)(F)F [GSK507274] | 11%
17 | COc1cc(Nc2nccc(-c3c(-c4cccc(NC(=O)c5c(F)cccc5F)c4)nn4ncccc34)n2)cc(OC)c1OC [GSK327238] | 96.8%
18 | O=C(Nc1n[nH]c2nc(-c3ccc(O)cc3)ccc12)C1CC1 [SB-710363] | 12%
19 | O=c1[nH]cc(-c2ccc(N3CCOCC3)cc2)c2sc(-c3cn[nH]c3)cc12 [GSK2276055] | 14%
20 | O=C(Nc1cccc(-c2nn3ccccc3c2-c2ccnc(Nc3cccc(F)c3)n2)c1)c1c(F)ccc(F)c1Cl [GSK357952] | 24%
21 | CC(C)c1nc(-c2cccc(NS(=O)(=O)c3c(F)cccc3F)c2F)c(-c2ccnc(Nc3ccc(N4CCOCC4)nc3)n2)s1 [GSK2008607] | 45%
22 | CC(=O)N1CCN(c2ccc(Nc3nccc(-c4sc(C(C)C)nc4-c4cccc(NS(=O)(=O)c5cccc(Cl)c5)c4)n3)cn2)CC1 [GSK1660437] | 5%
23 | O=C(Nc1cccc(-c2nn3ncccc3c2-c2ccnc(Nc3ccccc3)n2)c1)c1c(F)cccc1F [GSK198271] | 37%
24 | Cl.c1ccc(-c2ccc3c(Nc4ccc5[nH]ncc5c4)ccnc3c2)nc1 [GW440137] | 6%
25 | Cn1cc(-c2[nH]c3cc(NC(=O)[C@H](N)C4CCCCC4)cc4c3c2C=NNC4=O)cn1 | 65%
26 | CNC(=O)c1ccccc1Nc1nc(Nc2ccc(N3CCOCC3)cc2)ncc1Cl.Cl [GSK1576028] | 99.3%
27 | c1ccc(-c2cnc3nccnn23)cc1 [AH20685] | 0%
28 | CN(C)S(=O)(=O)c1cc(-c2ccc3nccc(-c4cccc(S(N)(=O)=O)c4)c3c2)cnc1N [GSK1669921] | 2%
29 | COc1cccc(NC(=O)NC2CCN(c3ccnc(Nc4cc(OC)c(OC)c(OC)c4)n3)C2)c1 (stereo not drawn) [GSK1379763] | 12%
30 | C[C@@H](Oc1cc(-n2cnc3cc(-c4ccnc(NCCS(C)(=O)=O)c4)ccc32)sc1C(N)=O)c1ccccc1Cl [GSK907232] | 66%
31 | Fc1ccc(-c2ncn(C3CCNCC3)c2-c2ccnc(Oc3ccc(-c4ccccc4)cc3)n2)cc1 [SB-245391] | 0%
32 | COc1cccc(C(=O)Nc2cccc(Oc3ccc4nc(NC(=O)C5CC5)cn4n3)c2)c1 | 5%
33 | Nc1ncc(-c2cccnc2)c2scc(-c3ccc4c(c3)CCN4C(=O)Cc3ccccc3)c12 [GSK683281] | 14%

Row | SMILES | %Inh
34 | Cc1occc1-c1ncc(OC[C@@H](N)Cc2c[nH]c3ccccc23)cc1-c1ccc2[nH]nc(C)c2c1.O=C(O)C(F)(F)F [GSK682037] | 22%
35 | Nc1n[nH]c2cnc(-c3ccccc3)cc12 [SB-642124] | 18%
36 | Cc1ccc(S(=O)(=O)Nc2ccc(Nc3nccc(Nc4cccc5[nH]ncc45)n3)cc2)cc1 [GSK581271] | 5%
37 | c1ccc(-c2n[nH]cc2Nc2ccnc3ccccc23)nc1 [GW694077] | 0%
38 | COc1ccc(Nc2nccc(NCCNC(=O)c3cc4ccccc4s3)n2)cc1 [GSK1379896] | 0%
39 | Cc1ccc(F)c(C(=O)Nc2cccc(-c3nn4ccccc4c3-c3ccnc(Nc4cccc(F)c4)n3)c2)c1F [GSK361061] | 0%
40 | CC(C)(C)c1ccc2nccc(Nc3cccc(O)c3)c2c1 [GW856795] | 19%
41 | COc1cc(Nc2ncc3c(C)nc(-c4cc5ccccc5[nH]4)n3n2)cc(OC)c1OC [GW869516] | 66%
42 | COC(=O)Nc1nc2ccc(Oc3ccc(NC(=O)Nc4cc(C(F)(F)F)ccc4F)cc3)cc2n1C.Cl [GW692089] | 0%
43 | CCCCc1nn2ncccc2c1-c1ccnc(Nc2ccc(N3CCN(C)CC3)cc2)n1 [GW684941] | 5%
44 | O=C(O)C(F)(F)F.O=C(O)C(F)(F)F.O=c1[nH]ccc2nc(N[C@@H]3CCCNC3)nc(Nc3ccc(S(=O)(=O)N4CCOCC4)cc3)c12 [GSK2177277] | 99.3%
45 | Cl.Cl.NCC(C(=O)Nc1cc(Br)c(-c2ccnc3[nH]ccc23)s1)c1ccccc1 (stereo not drawn) [GSK1269851] | 100%
46 | COc1ccc(-c2coc3ccc(-c4nnc(SCc5ccc(OC)c(C(F)(F)F)c5)o4)cc23)cc1 | 16%
47 | COc1cccc(-c2ccc3c(NC(=O)C4CC4)n[nH]c3n2)c1 [SB-710903] | 6%
48 | Oc1cc(Nc2ccnc3cc(I)ccc23)ccc1F [GW552771] | 0%
49 | COc1cc2c(cc1OCCN1CCNCC1)ncc1c3ccc(C#N)cc3[nH]c21 | 16%
50 | CCS(=O)(=O)c1ccc(OC)c(Nc2nccc(-c3c(-c4cccc(NC(=O)c5c(F)cccc5F)c4)nn4ncccc34)n2)c1 [GSK326180] | 29%
51 | Cc1cccc(Nc2nc(N[C@H]3CCNC3)ncc2C(N)=O)c1.Cl [GSK2197149] | 23%
